Experimental data published in ChEMBL document CHEMBL1961873, “Compounds: GSK PKIS; Assays: Nanosyn kinase panel” (2012).

Assays:
[1] = molecular target: High affinity nerve growth factor receptor (Homo sapiens) (UniProt P04629); settings: at 1 µM;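 note: each value is the mean percent inhibition of TRKA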
[2] = molecular target: BDNF/NT-3 growth factors receptor (Homo sapiens) (UniProt Q16620); settings: at 0.1 µM
[3] = molecular target: BDNF/NT-3 growth factors receptor (Homo sapiens) (UniProt Q16620); settings: at 1 µM
[4] = molecular target: NT-3 growth factor receptor (Homo sapiens) (UniProt Q16288); settings: at 0.1 µM
[5] = molecular target: NT-3 growth factor receptor (Homo sapiens) (UniProt Q16288); settings: at 1 µM
[6] = molecular target: T1, Tyrosine-protein kinase TXK (Homo sapiens) (UniProt P42681); settings: at 0.1 µM
T1 sequence (whole entry): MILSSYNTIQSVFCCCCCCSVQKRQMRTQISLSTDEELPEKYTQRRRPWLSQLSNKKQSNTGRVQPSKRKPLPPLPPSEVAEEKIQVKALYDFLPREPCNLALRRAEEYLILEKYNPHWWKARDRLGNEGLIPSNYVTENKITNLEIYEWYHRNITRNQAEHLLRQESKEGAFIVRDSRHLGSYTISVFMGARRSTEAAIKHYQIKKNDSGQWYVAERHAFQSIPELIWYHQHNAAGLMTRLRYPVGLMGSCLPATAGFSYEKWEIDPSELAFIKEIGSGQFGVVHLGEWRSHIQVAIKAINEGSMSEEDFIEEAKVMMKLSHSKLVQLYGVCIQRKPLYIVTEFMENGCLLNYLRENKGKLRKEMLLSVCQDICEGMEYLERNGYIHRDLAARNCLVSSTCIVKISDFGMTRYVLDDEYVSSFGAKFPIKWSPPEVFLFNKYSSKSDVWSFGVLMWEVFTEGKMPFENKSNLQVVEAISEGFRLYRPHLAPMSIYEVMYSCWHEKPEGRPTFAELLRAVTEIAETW

[7] = molecular target: T1, Tyrosine-protein kinase TXK (Homo sapiens); settings: at 1 µM
[8] = molecular target: Non-receptor tyrosine-protein kinase TYK2 (Homo sapiens) (UniProt P29597); settings: at 0.1 µM;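 note: each value is a mean of the inhibition readings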
[9] = molecular target: T2, Dual specificity protein kinase TTK (Homo sapiens) (UniProt P33981); settings: at 1 µM;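 note: reported figures are mean TTK inhibition at 1 µM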
T2 sequence (whole entry): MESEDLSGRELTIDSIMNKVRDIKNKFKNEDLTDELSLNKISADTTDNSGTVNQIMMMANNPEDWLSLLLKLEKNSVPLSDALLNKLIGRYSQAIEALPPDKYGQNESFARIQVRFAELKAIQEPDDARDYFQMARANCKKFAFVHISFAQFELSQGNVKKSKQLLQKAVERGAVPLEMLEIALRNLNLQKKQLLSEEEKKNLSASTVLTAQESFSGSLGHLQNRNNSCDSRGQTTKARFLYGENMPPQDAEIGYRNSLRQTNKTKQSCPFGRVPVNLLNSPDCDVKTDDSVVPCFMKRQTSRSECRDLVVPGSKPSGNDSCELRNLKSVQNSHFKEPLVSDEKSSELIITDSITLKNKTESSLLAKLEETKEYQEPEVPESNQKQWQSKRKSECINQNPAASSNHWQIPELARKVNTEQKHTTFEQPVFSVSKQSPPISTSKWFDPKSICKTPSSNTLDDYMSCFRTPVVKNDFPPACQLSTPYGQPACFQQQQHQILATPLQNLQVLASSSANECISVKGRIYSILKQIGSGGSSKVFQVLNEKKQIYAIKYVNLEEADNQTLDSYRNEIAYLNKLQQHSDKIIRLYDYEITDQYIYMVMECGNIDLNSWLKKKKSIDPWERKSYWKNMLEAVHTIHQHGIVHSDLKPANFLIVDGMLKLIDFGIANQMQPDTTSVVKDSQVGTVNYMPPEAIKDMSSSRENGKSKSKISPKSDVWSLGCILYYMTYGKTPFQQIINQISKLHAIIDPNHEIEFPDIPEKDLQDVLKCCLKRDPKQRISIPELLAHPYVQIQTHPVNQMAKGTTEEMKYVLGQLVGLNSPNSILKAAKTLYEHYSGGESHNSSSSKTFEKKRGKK

[10] = molecular target: T3, Aurora kinase A (Homo sapiens) (UniProt O14965); settings: at 0.1 µM;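 note: each reported value is a mean percent inhibition of Aurora-A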
T3 sequence (whole entry): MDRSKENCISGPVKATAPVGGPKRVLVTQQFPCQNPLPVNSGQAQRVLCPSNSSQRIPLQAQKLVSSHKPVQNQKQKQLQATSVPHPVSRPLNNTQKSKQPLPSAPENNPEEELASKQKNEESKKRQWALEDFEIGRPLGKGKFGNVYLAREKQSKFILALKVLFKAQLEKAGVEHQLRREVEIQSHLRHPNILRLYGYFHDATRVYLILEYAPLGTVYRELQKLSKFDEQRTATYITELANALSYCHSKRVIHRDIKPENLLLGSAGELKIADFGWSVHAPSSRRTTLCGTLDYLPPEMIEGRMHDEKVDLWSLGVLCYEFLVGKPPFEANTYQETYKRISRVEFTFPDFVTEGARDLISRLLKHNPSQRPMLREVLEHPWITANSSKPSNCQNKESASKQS

Chain of NT-3 growth factor receptor (Homo sapiens) (Q16288 32-839 limits assumed): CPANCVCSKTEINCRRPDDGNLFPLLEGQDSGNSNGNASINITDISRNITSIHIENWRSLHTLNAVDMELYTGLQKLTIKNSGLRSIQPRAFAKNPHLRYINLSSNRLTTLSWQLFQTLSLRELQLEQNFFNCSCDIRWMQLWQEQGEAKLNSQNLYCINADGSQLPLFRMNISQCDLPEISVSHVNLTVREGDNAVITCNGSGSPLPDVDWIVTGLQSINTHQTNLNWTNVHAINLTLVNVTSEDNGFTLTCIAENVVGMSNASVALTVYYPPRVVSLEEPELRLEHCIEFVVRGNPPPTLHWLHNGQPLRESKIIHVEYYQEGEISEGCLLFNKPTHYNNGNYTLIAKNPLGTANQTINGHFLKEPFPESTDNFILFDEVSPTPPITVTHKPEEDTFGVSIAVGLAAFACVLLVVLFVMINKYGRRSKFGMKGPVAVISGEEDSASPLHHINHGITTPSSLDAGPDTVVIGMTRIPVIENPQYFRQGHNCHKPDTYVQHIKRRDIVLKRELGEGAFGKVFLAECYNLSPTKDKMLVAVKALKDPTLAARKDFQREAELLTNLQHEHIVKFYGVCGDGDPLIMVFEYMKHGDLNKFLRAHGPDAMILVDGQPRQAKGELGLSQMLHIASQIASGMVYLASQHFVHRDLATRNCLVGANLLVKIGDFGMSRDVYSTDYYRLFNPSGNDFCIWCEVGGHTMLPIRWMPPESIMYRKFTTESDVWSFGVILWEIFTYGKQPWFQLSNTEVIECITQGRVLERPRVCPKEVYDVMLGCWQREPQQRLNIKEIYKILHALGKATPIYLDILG
Chain of Non-receptor tyrosine-protein kinase TYK2 (Homo sapiens) (P29597 whole entry): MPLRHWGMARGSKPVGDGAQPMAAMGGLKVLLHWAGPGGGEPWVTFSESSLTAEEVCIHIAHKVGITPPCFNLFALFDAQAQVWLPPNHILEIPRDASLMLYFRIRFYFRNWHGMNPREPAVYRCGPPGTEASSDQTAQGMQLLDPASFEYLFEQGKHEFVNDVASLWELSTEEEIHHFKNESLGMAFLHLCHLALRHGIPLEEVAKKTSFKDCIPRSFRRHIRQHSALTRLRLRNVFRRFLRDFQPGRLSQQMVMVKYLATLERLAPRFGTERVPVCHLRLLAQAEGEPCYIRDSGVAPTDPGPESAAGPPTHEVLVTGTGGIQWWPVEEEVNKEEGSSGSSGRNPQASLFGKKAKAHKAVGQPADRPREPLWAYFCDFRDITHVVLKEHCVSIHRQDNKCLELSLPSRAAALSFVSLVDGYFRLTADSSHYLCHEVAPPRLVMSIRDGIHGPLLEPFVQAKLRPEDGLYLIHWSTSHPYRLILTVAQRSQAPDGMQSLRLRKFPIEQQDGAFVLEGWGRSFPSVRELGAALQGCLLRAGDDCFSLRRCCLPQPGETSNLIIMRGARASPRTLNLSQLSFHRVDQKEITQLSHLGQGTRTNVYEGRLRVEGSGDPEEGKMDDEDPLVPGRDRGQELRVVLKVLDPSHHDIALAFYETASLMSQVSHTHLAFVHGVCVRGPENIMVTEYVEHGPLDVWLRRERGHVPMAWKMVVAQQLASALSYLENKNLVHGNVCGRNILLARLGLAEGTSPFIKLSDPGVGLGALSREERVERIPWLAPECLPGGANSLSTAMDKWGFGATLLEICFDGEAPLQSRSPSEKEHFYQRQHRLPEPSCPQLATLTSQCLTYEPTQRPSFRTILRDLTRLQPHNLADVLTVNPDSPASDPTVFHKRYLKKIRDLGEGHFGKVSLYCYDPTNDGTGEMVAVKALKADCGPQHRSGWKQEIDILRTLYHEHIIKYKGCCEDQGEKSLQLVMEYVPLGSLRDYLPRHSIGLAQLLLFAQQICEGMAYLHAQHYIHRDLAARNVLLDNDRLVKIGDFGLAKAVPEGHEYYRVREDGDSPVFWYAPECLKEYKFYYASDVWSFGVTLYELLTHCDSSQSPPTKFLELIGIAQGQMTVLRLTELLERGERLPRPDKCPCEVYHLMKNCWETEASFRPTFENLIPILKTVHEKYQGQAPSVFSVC
Chain of High affinity nerve growth factor receptor (Homo sapiens) (P04629 33-796 limits assumed): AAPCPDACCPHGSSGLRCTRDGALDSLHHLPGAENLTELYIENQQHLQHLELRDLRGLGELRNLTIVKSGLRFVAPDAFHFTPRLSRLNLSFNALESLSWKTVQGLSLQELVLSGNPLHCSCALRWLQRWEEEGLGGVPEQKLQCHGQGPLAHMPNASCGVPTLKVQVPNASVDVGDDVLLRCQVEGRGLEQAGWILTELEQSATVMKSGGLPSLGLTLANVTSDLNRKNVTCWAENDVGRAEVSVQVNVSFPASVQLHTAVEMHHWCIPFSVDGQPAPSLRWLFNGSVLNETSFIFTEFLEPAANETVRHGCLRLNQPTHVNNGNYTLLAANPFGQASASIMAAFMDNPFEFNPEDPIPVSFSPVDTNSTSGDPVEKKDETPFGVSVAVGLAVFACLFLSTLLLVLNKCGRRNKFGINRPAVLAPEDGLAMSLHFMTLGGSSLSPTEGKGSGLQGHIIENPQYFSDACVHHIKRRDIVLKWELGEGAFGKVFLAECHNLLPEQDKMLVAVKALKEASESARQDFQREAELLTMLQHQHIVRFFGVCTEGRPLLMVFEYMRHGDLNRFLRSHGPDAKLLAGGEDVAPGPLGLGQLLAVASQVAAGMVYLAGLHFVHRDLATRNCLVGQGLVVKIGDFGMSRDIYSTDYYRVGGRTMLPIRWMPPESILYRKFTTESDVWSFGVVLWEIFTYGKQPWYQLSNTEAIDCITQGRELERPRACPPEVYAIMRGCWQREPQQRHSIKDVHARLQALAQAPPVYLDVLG
Chain of BDNF/NT-3 growth factors receptor (Homo sapiens) (Q16620 32-822 limits assumed): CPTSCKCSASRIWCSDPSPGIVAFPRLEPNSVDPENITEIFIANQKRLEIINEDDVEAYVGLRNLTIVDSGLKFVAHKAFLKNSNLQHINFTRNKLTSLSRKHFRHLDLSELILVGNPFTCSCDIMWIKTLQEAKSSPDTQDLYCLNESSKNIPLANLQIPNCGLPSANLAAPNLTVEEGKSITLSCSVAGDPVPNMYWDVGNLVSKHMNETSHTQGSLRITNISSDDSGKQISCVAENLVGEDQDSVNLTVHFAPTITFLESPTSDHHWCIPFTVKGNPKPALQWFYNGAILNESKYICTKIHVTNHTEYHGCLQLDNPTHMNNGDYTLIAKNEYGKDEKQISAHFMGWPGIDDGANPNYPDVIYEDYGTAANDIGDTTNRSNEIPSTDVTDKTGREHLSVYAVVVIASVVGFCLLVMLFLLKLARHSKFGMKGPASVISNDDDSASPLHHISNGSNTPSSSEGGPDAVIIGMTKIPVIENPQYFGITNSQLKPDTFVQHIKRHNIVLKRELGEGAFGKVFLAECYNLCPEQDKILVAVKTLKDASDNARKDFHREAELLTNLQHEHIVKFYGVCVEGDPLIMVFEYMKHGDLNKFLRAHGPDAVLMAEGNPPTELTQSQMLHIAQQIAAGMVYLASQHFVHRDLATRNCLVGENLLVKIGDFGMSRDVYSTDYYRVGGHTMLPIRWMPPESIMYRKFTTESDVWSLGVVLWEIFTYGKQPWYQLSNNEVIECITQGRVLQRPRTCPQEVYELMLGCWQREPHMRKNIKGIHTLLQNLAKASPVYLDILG

| Structure (SMILES) | inhibition [1] [%] | inhibition [2] [%] | inhibition [3] [%] | inhibition [4] [%] | inhibition [5] [%] | inhibition [6] [%] | inhibition [7] [%] | inhibition [8] [%] | inhibition [9] [%] | inhibition [10] [%] |
| --- | --- | --- | --- | --- | --- | --- | --- | --- | --- | --- |
| COc1cc(Nc2ncc3c(C)nc(-c4cccc(C(F)(F)F)c4)n3n2)cc(OC)c1OC | 7.83 | 4.54 | 16.5 | 4.76 | 11 | 3.45 | 16.6 | -1.61 | 14.4 | 2.65 |
| C#Cc1cccc(Nc2ncnc3ccc(OCCCCNCCS(C)(=O)=O)cc23)c1 | 1.9 | 3.91 | 2.28 | 3.6 | 4.94 | 5.2 | 7.94 | -6.6 | 9.83 | -1.65 |
| CCS(=O)(=O)c1ccc(OC)c(Nc2ncc(-c3cccc(-c4ccccc4F)c3)o2)c1 | 26 | 7.74 | 39.2 | 7.3 | 39.5 | 5.11 | 31.2 | 1.51 | 3.52 | 0.79 |
| O=C(Nc1n[nH]c2nc(-c3ccc(O)cc3)c(Br)cc12)C1CC1 | 12.3 | 5.55 | 14.5 | 5.79 | 16.4 | 4.99 | 9.15 | -1.54 | 15.3 | 5.34 |
| c1ccc(Oc2ccc(Nc3ncc(-c4ccccc4)o3)cc2)cc1 | 3.28 | 0.87 | 2.96 | 0.46 | 1.12 | 1.51 | 3.57 | -0.13 | 5.67 | 1.36 |
| CN(C)c1ccc2c(c1)/C(=C/Nc1ccc(S(N)(=O)=O)cc1)C(=O)N2 | 46.2 | 15.4 | 65.2 | 21 | 73.1 | 3.16 | 4.14 | 1.02 | 12.5 | 6.26 |
| Fc1ccc(-c2nc3n(c2-c2ccncc2)CCS3)cc1 | 1.45 | 2.62 | 0.16 | 2.96 | 3.11 | -0.13 | -0.14 | -8.34 | 9.6 | -1.28 |
| CCC(=O)Nc1ccc(C)c(-c2ccc(C(=O)NCC3CC3)cc2)c1 | 4.19 | 2.75 | 2.88 | 2.19 | 2.2 | 2.71 | 1.4 | -2.17 | 8.22 | 1.72 |
| CCN(CC)Cc1ccc(Nc2nccc(-c3cnn4ncccc34)n2)cc1 | 12.1 | 4.49 | 7.47 | 2.83 | 5.86 | 0.47 | 1.91 | -7.84 | 29.4 | 4.39 |
| Cc1ccc(C(=O)NC(C)C)cc1-c1ccc(C(=O)NCC2CC2)cc1 | 0.4 | -1.41 | 0.73 | 0.1 | 1.79 | -1.45 | -1.03 | 1.94 | -5.81 | -3.2 |
| COc1cc(C)c(N(C)C(=O)CN(C)C)cc1Nc1nc(Nc2cccc(F)c2C(N)=O)c2cc[nH]c2n1 | 1.31 | 0.94 | -2.87 | 1.87 | -1.19 | -1.41 | -0.09 | 0.02 | 25.7 | -0.3 |
| COc1ccc2cc(-c3c(-c4ccncc4)nc(-c4ccc(S(C)(=O)=O)cc4C)n3C)ccc2c1 | 0.55 | 2.95 | 3.12 | 2.38 | 4.11 | 3.55 | 5.35 | -5.17 | 8.65 | 2.7 |
| O=C(Nc1n[nH]c2cc(-c3cc(F)ccc3F)ccc12)C1CC1 | 8.4 | 3.77 | 8.07 | 3.77 | 14 | 2.25 | 0.99 | -1 | 9.7 | 2.63 |
| COc1ccc2ncn(-c3cc(O[C@H](C)c4ccccc4Cl)c(C(N)=O)s3)c2c1 | 4.03 | 3.84 | 9.91 | 4.36 | 11 | -5.63 | -1.33 | -5.25 | 9.02 | -1.27 |
| COc1cc(Nc2ncc(-c3ccccc3)o2)cc(OC)c1OC | 23.1 | 2.41 | 28.3 | 2.64 | 25.2 | 1.07 | 16.2 | -2.24 | -1.01 | 15.7 |
| C[C@@H](Oc1cc(-n2cnc3ccc(OCC4CCN(C)CC4)cc32)sc1C(N)=O)c1ccccc1Cl | 5.94 | 3.02 | 10.1 | 4.35 | 10.4 | 5.54 | 8.91 | -2.69 | 43.2 | 3.84 |
| COc1cc2ncn(-c3cc(OCCc4ccccc4)c(C(N)=O)s3)c2cc1OC | 3.49 | 1.14 | 8.57 | 2.85 | 14.7 | 2.33 | 3.1 | -3.55 | 6.73 | 2.54 |
